This is a sample that favours compounds with a hit; in the whole collection about 8.3% have one here.
HCMV inh – human cytomegalovirus inhibition; activity change, negative = inhibition, % at 57.5 µM; 410,000 compounds, 4.5% hits; HFF cells, HCMV-luciferase reporter, 72 h; active compounds read low; AID 1259415; in the data active = activity change below about -60%; inconclusive = no clear call, values can overlap the other calls; inactive = above about -39%
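Two compound doses tested in HFFs infected with HCMV-luciferase, MOI 1 PFU/cell, 72 h at 37C. Lysate luminescence read with OneGlo; data normalized against buffer-only and 10uM Salinomycin inhibitor controls.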
HCV inh – blocks hepatitis C virus; Huh7.5.1 HCVcc-Cre infection, luciferase reporter, 44 h; Potency, µM (titrated, usually from 41.8 µM), inactives show top-dose activity change, negative = inhibition, most hits filed as inhibitors; 340,000 compounds, 3.4% hits; AID 651820; also: potency is read from the fitted curve at half-maximal effect
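Compounds are dispensed onto cells plated 4 h earlier at 1,000 per well, with HCVcc-Cre virus (about 0.5 moi) added next. Following 44 h of culture, luminescent signal is measured for 15 sec after 15 min with substrate at room temperature.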
MARV entry inh – inhibitors of Marburg virus binding or cell entry | Marburg virus pseudotyped entry inhibition, cell reporter | Potency, µM (doses to about 37.8 µM), inactives show at the highest dose activity change, negative = inhibition, hits mostly inhibitors | 300,000 compounds, 1.8% hits | AID 540276; calls by dose curve; tested in HEK293 cells; also: potency is read from the fitted curve at half-maximal effect
Giardia FBPA inh – inhibitors of Giardia lamblia fructose-1,6-bisphosphate aldolase | A8B2U2 | purified Giardia FBPA | Potency, µM (highest dose often 59.6 µM), inactives show at the top dose activity, negative = inhibition, most hits filed as inhibitors | 290,000 compounds, 0.71% hits; also: potency is read from the fitted curve at half-maximal effect; nearly all actives have a fitted effect of over 55% in size
Target sequence (A8B2U2 whole entry, looked up): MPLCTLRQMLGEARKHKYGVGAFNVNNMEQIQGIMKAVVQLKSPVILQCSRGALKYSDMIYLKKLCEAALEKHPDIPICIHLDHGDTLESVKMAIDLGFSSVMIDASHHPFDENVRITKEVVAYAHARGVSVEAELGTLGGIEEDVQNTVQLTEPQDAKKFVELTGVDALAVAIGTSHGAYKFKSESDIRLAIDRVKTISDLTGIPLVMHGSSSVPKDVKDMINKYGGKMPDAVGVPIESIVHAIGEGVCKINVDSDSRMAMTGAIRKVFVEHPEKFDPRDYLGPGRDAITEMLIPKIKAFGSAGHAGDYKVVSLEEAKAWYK
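Giardia FBPA (40 nM reagent) was preincubated 10 min at RT with compound (up to 57.5 uM final), then substrate plus GAPDH/TPI/NAD/arsenate coupling system with diaphorase/resazurin was added; resorufin fluorescence (525/598 nm) was read after 20 min.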
FMDV antiviral – foot and mouth disease virus antiviral activity; FMDV antiviral cell-based qHTS; Potency, µM (top dose mostly 57.9 µM), without a hit: at the highest dose activity change, negative = inhibition, hits mostly inhibitors; 410,000 compounds, 1.2% hits; AID 1159524; calls by dose curve; tested in HEK293T cells; also: read-out not given here; potency is read from the fitted curve at half-maximal effect; nearly all actives have a fitted effect of over 45% in size
LASV entry inh – Lassa virus entry inhibition; Lassa virus pseudotype entry inhibition, cell reporter; Potency, µM (top dose mostly 37.9 µM), for the others: at the top dose activity change, negative = inhibition, most hits filed as inhibitors; 300,000 compounds, 1.2% hits; AID 540256; calls by dose curve; tested in HEK293 cells; also: potency is read from the fitted curve at half-maximal effect; nearly all actives have a fitted effect of over 50% in size
* marks the source's active call; other numbers are inactive results; ? = inconclusive; . = no result shown; ! = a repeat was not active; [ ] = dose if it differs, or a comment. Unless noted, calls follow the shape of the dose curve; as a rule, active = well fitted curve in the direction sought with a large enough effect; inconclusive = small, poorly fitted or top-dose-only effect, or another doubt; inactive = no such curve, though single readings can be large; an effect the other way counts as inactive or inconclusive. % is scaled to controls: 0 for no effect and ±100 for the full control effect.

SMILES	HCMV inh	HCV inh	MARV entry inh	Giardia FBPA inh	FMDV antiviral	LASV entry inh
COc1ccc(CN2CCC(n3cc(C(=O)N4CCCC4)nn3)CC2)c(OC)c1C	.	.	.	.	-13%	.
COc1ccc(CCNC(=O)c2cc(-c3ccc(Cl)cc3)on2)cc1OC	-10	.	-9%[46.1 µM]	.	8%	?
O=C(/C=C\Nc1ccccn1)c1ccccc1	46	8%	?	2%	-81%	2.5µM*
Cc1ccc(NC(=O)Nc2nnc(SCC(=O)N3CCC(C)CC3)s2)cc1	-88*	.	.	.	-6%	20%[46.1 µM]
COc1ccc(CCNC(=S)c2ccccc2)cc1OC	?	8.9µM*	1%	0%	?	.
O=C1c2cccc(NCCCNCCO)c2C(=O)c2cccc(NCCCNCCO)c21	-98*	?	?	.	0%	-16%[46.1 µM]
Cn1cnc(S(=O)(=O)N2CCC(C(=O)Nc3ccc(C#N)cc3)CC2)c1	12	.	.	.	-13%	10%[46.1 µM]
O=C(Nc1cccc(C(F)(F)F)c1)c1cc(CN2CCOCC2)on1	-3	.	.	.	-4%	-3%[46.1 µM]
O=[N+]([O-])c1ccc(O)c(/C=N\N=C2c3ccccc3-c3ccccc32)c1	-89*	?	14µM*	4%	?	?
C=CCNC(=O)c1c[nH]c2ccc(S(=O)(=O)N(C)c3ccc(OCC)cc3)cc2c1=O	-67*	?	.	-1%	0%	.
COc1cc(-c2noc(C3CC(=O)N(c4cc(C)ccc4C)C3)n2)cc(OC)c1OC (stereo unspecified)	-5	.	.	.	0%	-29%[46.1 µM]
NC(=O)NC(=O)CC1S/C(=N/N=C/c2ccccc2)NC1=O (stereo unspecified)	2	9%	0%[46.1 µM]	0%	-3%	10%[46.1 µM]
COc1ccc(CC2S/C(=N/N=C/c3ccc(O)cc3)NC2=O)cc1 (stereo unspecified)	-11	?	8%	2%	8%	1.5µM*
Cc1ccc(-n2nnnc2-c2cnc3ccc(Cl)cc3c2-c2ccccc2)cc1	?	10µM*	?	-5%	-1%	?
Brc1ccccc1CN1CCN(Cc2c[nH]c3ccccc23)CC1	-34	-19%	?	.	?	?
COC(=O)[C@@]1(C)[C@H]2C(=O)N(C)C(=O)[C@H]2[C@H]2CN=C(SCc3ccc(C#N)cc3)N21	-5	0.56µM*	.	.	-5%	.
CC(=O)/C=C/n1c(=S)oc2ccccc21	-100*	4.5µM*	13µM*	4%	3.2µM*	?
Cc1ccc(C)c(NC(=O)Cn2c(=O)n(Cc3ccc4c(c3)OCO4)c(=O)c3oc4ccccc4c32)c1	3	.	.	.	-6%	2%[46.1 µM]
COc1ccccc1CNc1ncncc1-c1ccccc1Cl	.	.	.	10%	-25%	.
COc1ccc(N2CCN(C(=O)C3CCN(S(=O)(=O)c4ccc(F)cc4)CC3)CC2)cc1	-23	-16%	3%[46.1 µM]	1%	-22%	-25%[46.1 µM]
CC(C)(C)c1ccc(C(=O)Nc2ccc(S(=O)(=O)Nc3cnc4ccccc4n3)cc2)cc1	-70*	14%	?	-16%	2%	-8%
CC(C)Cc1nnc(NC(=O)CC(=O)Nc2ccccc2C(=O)O)s1	-34	5%	?	4%	-16%	?
CCOC(=O)C(Oc1ccc2c(-c3ccccc3)cc(=O)oc2c1C)c1ccccc1 (stereo unspecified)	-8	?	-8%	0%	-11%	?
CCCOc1ccc(C2C(C(=O)/C=C/c3ccco3)=C(O)C(=O)N2CCN2CCOCC2)cc1OC (stereo unspecified)	30	12%	7%[46.1 µM]	7.9µM*	6%	-13%
O=C(/C=C/NNC(=O)c1ccc(Cl)cc1)c1ccccc1	-16	8.9µM*	.	-22%	18%	.
SMILES	HCMV inh	HCV inh	MARV entry inh	Giardia FBPA inh	FMDV antiviral	LASV entry inh
CC(C)(C)C1CCc2nc(NC(=O)c3ccc([N+](=O)[O-])cc3)sc2C1 (stereo unspecified)	-74*	.	2%[46.1 µM]	.	?	9%[46.1 µM]
COc1ccc(C)cc1NC(=O)COc1cc(=O)n(C)c2ccccc12	-16	.	?	.	-18%	?
CCC(Sc1nc2cc3c(cc2c(=O)n1CCCCCC(=O)NCc1ccc2c(c1)OCO2)OCO3)C(=O)NCCCOC (stereo unspecified)	-19	.	.	.	8%	4%[46.1 µM]
CCn1c(SCC(=O)Nc2nccs2)nnc1-c1ccc(S(=O)(=O)N2CCCCC2)cc1	-38	?	-24%	6%	25µM*	-2%
COC(=O)c1c(NC(=O)c2cc(=O)c3cc(C)cc(C)c3o2)sc2c1CCC2	-4	.	4%[46.1 µM]	.	-6%	4%[46.1 µM]
CC(C)C[C@@H](CC(=O)N[C@H](CC(=O)N[C@@H]1CCCC[C@H]1C(=O)N[C@H](CC(=O)N[C@@H](CCC(=O)O)CC(=O)O)CC(C)C)C(C)C)NC(=O)[C@@H]1CNCC[C@H]1N	.	.	.	-19%	.	.
COc1ccc2c(c1)c1c(c(=O)n(-c3cccc(C)c3)c(=O)n1CC(=O)NCc1ccc(C)cc1)n2C	-3	.	.	.	-12%	17%[46.1 µM]
CCc1ccc(-c2cc(C)no2)cc1S(=O)(=O)NCCCN1CCN(c2ccccc2)CC1	?	2µM*	.	.	?	.
Cc1cc(C(=O)N2CCCC(C(=O)c3ccc4ccccc4c3)C2)nn1C (stereo unspecified)	-21	?	?	4%	-29%	?
COC(=O)/C=C1/S/C(=N/NC(=O)c2ccccc2C)NC1=O	-105*	14%	5%	9%	-15%	19%

From PubChem BioAssay
